Measurements from PubChem BioAssay AID1508600 (Functional Genomics Laboratory (NCATS/FGL), 2020).
Out of some 53,000 sequences screened, about 3,700 (7%) were called active. The entries come from a sample that favours actives as a whole. Values without a mark were called inactive.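 Rule for the calls: active = gene knockdowns whose robust z-score for IL-1 alpha signal is at least 2 or at most -2, so actives lie on both sides; inactive = the rest.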

assay: Components of the Cytosolic LPS Sensing Pathway: Gene Identification via Genome-wide siRNA Screen; settings: RAW264.7 macrophages, IL-1a HTRF, actives lie on both sides, screened at 100 nM (by protocol), cells primed 5 h with Pam3CSK4 first;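 note: robust z of the log signal after scaling to non-targeting control siRNA wells of the plate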
In short: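 Cells (RAW264.7, 1×10^4 per well) were transfected with siRNA at 100 nM and cultured 48h at 37 degrees C. Pam3CSK4 was added for 5 hours; LipidA transfection followed for 24 hour. IL-1a was then measured by HTRF.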

Sequence	z-score
GGAUACGCUUGUCCCACCATT against Mdm1	-0.649
GGAAAUAUGUGUCCGCACUTT against Mfap2	-0.0699
GGGCACUGGAACAGAUUUUTT against Ccnh	4.27 (active)
GGGCUAUGUAUUGUAAAUGTT against Nxf1	-2.79 (active)
GGAUUACAGAAGCCCACACTT against Plekhn1	-0.719
GGUGGUUAAAUGGUUUUAATT against Prkg2	1.98
GGGACAGUUGACUUUUUAUTT against Cntn4	0.147
GGGCCUUUAGUCCUCAAAGTT against Psmg3	0.387
GGAUGAGCUGAGGAAAUCCTT against Psd2	-0.535
CGGGUAAUAAGGAUUUGGGTT against Cadm4	2.05 (active)
GCAACAGGUUAGAAUAGACTT against Scd3	-1.36
GGCGAAUUAUUGAAAACGUTT against Actr8	0.916
GGUGACAGGAAAGUUCUGUTT against Gsdmc2	2.07 (active)
GCUCUACCCUGAAGAUAUATT against Immt	2.44 (active)
GGGAUGCUCUGAACAUUGATT against Anxa2	3.22 (active)
GGACACAGAUAGAAAUACUTT against Glo1	2.73 (active)
GGAAGUAACAUGCUUCUAGTT against Ccdc42	0.75
GGACUUCAUCAACAACAUCTT against Nsmce1	0.459
GGACCAUGCUCCCUACUUATT against Prss37	0.386
GGAUCCUCUUGAUCAAGCUTT against Vps53	-0.891
GGCGACAAAAAGGCUAAGCTT against Khnyn	0.437
GGAGGGCAUCCUCUUCAAATT against Drc3	0.312
GGAGUGUUGGGAGCAGGAATT against Tnni1	2.71 (active)

Sequence	z-score
CGAAUACCUGAAGUGCAAATT against Art3	0.454
GGGUAACAUGAAAGUGAUCTT against Mybbp1a	-0.972
CCCUGCUUGAAUCUCUUCGTT against Tyk2	-0.191
GCGGUCCAUCAUCAAACUCTT against Rpap2	-1.3
GGAAUUAACGUGUUUCUGUTT against Tor1aip2	1.14
CCAGUACCCGUCUGAAAAGTT against Olfr215	-0.457
GCCCAUCACUUAUAGUGGGTT against Usf2	-0.799
GCUCAUGGACCAACCUAUGTT against Olfr1180	0.501
GGUACGAGAACAACUGACUTT against Acot3	0.269
GGCUAUCUUUUCAGCUUUATT against Sox30	0.212
GGAGCCCUGUGUCUUGAGUTT against Ccl19	-0.39
CCACGACACGCAAGAUGAGTT against Fzd8	-0.756
GGAUAUCACCUUCGAGAUATT against Ankrd7	-0.0496
GGAAGAUGUUAAGAGUUACTT against Slc1a3	-0.865
GGAGAGCAUUCCCAUUGCUTT against Ddx6	-2 (active)
GGUACUGGAAAUCUGUAUGTT against Nlgn1	-0.332
GGACCUGAGAGACUCUUUGTT against Ip6k2	-3 (active)
GAGAACUCUCUAAACAAGUTT against Cks2	0.714
GCCAUUAAUCUCACAUGUATT against Crebrf	1.39
CCAAAGUCAUAAUUCCAACTT against Timm23	0.202
GGACAUUAUUUCUAUAUGGTT against Eif4e2	-1.2
GGAGAAUGAACAGACAGAGTT against Slc39a14	-2.06 (active)
CCGUGAUAACAACAUUUGUTT against Olfr750	-0.833

Sequence	z-score
GGAUGUCUCGGAACUAAGGTT against Med28	-0.571
GGUUUGACUAACUUUCCUUTT against Fbxl15	0.198
GGCACUACUAAGAACCUUATT against Tmem69	0.728
AAUGCAAACAAUGCAAAUGTT against Mt2	-0.174
GGCCCUCAUGAUUGCUAUGTT against Nek8	-0.722
CCCAAGUGGUAAGAUUGGUTT against Rps3	0.123
GGAAUAUUCACAGUCCGAGTT against Zfand3	-2.18 (active)
GGCUGUGACUUUUGAUCUATT against Prelid3b	0.46
GGUCUCUAGUGGAAAAGCATT against A430093F15Rik	-3.05 (active)
AGUGAAGAAAUGUUUGACATT against Raet1b	-1.08
GCAUUGUGAGACUAACGUGTT against Dusp7	1.08
GGUGAACCCUUUGAGGAAGTT against Gstt3	-0.42
GGAAACGUGGGCAUGAUCATT against Olfr944	-0.239
GCCUGUCAACUACCCAUAUTT against Ergic3	-1.13
CCGUCAAAACAUUACCAUUTT against Hmcn2	-0.363
GGGAAACUCUCAGAUGAAGTT against Sh2d7	-1.9
GUGACAAUGAAAAAUGUGUTT against Clec4b1	-2.42 (active)
GGACUCUGAUCUGGAGUAGTT against Slc51a	-0.397
GGCUUCUUUUUAAAAGUAGTT against Pcid2	-1.28
GGAUCUUUACUGCUUUGUGTT against Picalm	2.42 (active)
GGACGACAGGAACUGGCAATT against Fbxo9	0.615
GGAAUGUCAAUCUUGAGAGTT against Asprv1	-0.812
GGAGUUUGAACAAGAAAUATT against Prss12	1.11
